Measured values published in PubChem BioAssay (NCI).
This is part of a sample that, as a whole, favours compounds with a hit. Of some 83,000 tested, about 20% had one in any assay.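 Plates (96-well) were seeded with cells, treated with compound at one concentration, and incubated for 48 hours before percent growth was determined.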 Calls of active or inactive are those of the source. Rule for the calls: active = growth percent below 10; inactive = the rest.

Assays:
Test in all cases: NCI-60 one-dose screen, 48 h (100 = growth as untreated, 0 = no growth, -100 = all killed)
Settings in all cases: 10 µM unless noted
SR leukemia = tested on: SR leukemia
RPMI-8226 leukemia = tested on: RPMI-8226 leukemia
OVCAR-8 ovarian = tested on: OVCAR-8 ovarian
OVCAR-4 ovarian = tested on: OVCAR-4 ovarian
IGROV1 ovarian = tested on: IGROV1 ovarian
OVCAR-3 ovarian = tested on: OVCAR-3 ovarian
HS 578T breast = tested on: HS 578T breast
NCI/ADR-RES ovarian = tested on: NCI/ADR-RES ovarian
SK-OV-3 ovarian = tested on: SK-OV-3 ovarian
OVCAR-5 ovarian = tested on: OVCAR-5 ovarian

Measured: growth

C(=N\Nc1nc(N/N=C/c2ccc3c(c2)OCO3)nc(N2CCCCC2)n1)/c1ccc2c(c1)OCO2
active: SR leukemia 0.113%
inactive: RPMI-8226 leukemia 56.2% | OVCAR-8 ovarian 90.1% | OVCAR-4 ovarian 110% | IGROV1 ovarian 76.9% | OVCAR-3 ovarian 105% | HS 578T breast 104% | NCI/ADR-RES ovarian 85.5%

CC[C@]12C=CCN3CC[C@]4(C(=C(C(=O)OC)C1)Nc1cc5c(cc14)[C@@H]1[C@H](O5)[C@@H](O)[C@@]4(CC)CC(C(=O)OC)=C5Nc6cc(O)ccc6[C@@]56CCN1C46)C32 (stereo partly specified)
inactive: OVCAR-8 ovarian 19.4% | OVCAR-4 ovarian 15.4% | SK-OV-3 ovarian 24.1%
active: SR leukemia 5.68% | RPMI-8226 leukemia -10.2% | IGROV1 ovarian -2.81% | HS 578T breast -7% | NCI/ADR-RES ovarian 2.99%

CN(C)CCNc1ccc2ncc(C#Cc3cncc(C(=O)Nc4ccc(CN5CCN(C)CC5)c(C(F)(F)F)c4)c3)n2n1
inactive: SK-OV-3 ovarian 45.1% | NCI/ADR-RES ovarian 76%
active: SR leukemia 0.232% | RPMI-8226 leukemia -11.2% | OVCAR-8 ovarian 1.03% | OVCAR-4 ovarian -10.1% | IGROV1 ovarian 0.103% | HS 578T breast -16.1%

C[C@@H]1OCC2(CCN(c3cnc(C(=O)Nc4cc(F)cc5cccnc45)cn3)CC2)[C@@H]1N
active: SR leukemia 2.82%
inactive: RPMI-8226 leukemia 55.5% | OVCAR-8 ovarian 86.8% | OVCAR-4 ovarian 14.8% | SK-OV-3 ovarian 102% | IGROV1 ovarian 28% | OVCAR-3 ovarian 18.7% | HS 578T breast 66.6% | NCI/ADR-RES ovarian 76.4%

COc1ccc(-c2c(C(N)=O)c(N)n(Cc3nc4ccccc4[nH]3)c(=O)c2C#N)c(OC)c1
inactive: SR leukemia 90.5% | RPMI-8226 leukemia 99% | OVCAR-8 ovarian 97.2% | OVCAR-4 ovarian 108% | IGROV1 ovarian 72% | HS 578T breast 99.2%

NS(=O)(=O)c1nnc(/N=C/c2c(O)[nH]c3ccccc23)s1
inactive: SR leukemia 98.3% | RPMI-8226 leukemia 109% | OVCAR-8 ovarian 99.9% | OVCAR-4 ovarian 98.5% | SK-OV-3 ovarian 99.5% | IGROV1 ovarian 76.5% | OVCAR-3 ovarian 107% | HS 578T breast 102% | NCI/ADR-RES ovarian 107%

Cc1ccc(C(=O)Nc2ccc(CNCCN3CCOCC3)c(C(F)(F)F)c2)cc1C#Cc1cnc2cccnn12
active: SR leukemia -15.7% | RPMI-8226 leukemia -12.8% | HS 578T breast -13.3% | NCI/ADR-RES ovarian 5.66%
inactive: OVCAR-8 ovarian 13.3% | OVCAR-4 ovarian 25.1% | IGROV1 ovarian 10.6% | OVCAR-3 ovarian 21.6%

O=C(CCCCCCNC(=O)C(O)(O)C(F)(F)F)Nc1ccc(Br)cc1
inactive: RPMI-8226 leukemia 20.7% | OVCAR-4 ovarian 28.5% | IGROV1 ovarian 15.7% | HS 578T breast 15.7% | NCI/ADR-RES ovarian 16.9%
active: SR leukemia 8.58% | OVCAR-8 ovarian 7.83% | SK-OV-3 ovarian -13.4% | OVCAR-3 ovarian -12.8%

CC(C)(C)Nc1nc2c(OCCc3ccccc3)cccn2c1-c1ccc([N+](=O)[O-])cc1
inactive: SR leukemia 52% | RPMI-8226 leukemia 43.1% | OVCAR-8 ovarian 64% | OVCAR-4 ovarian 42.3% | SK-OV-3 ovarian 76.5% | IGROV1 ovarian 56.9% | OVCAR-3 ovarian 50.6% | HS 578T breast 78.3% | NCI/ADR-RES ovarian 51.6%

O=C(N/N=C\c1ccc(F)cc1)c1ccc2nc(-c3ccc(Br)cc3)[nH]c2c1
active: IGROV1 ovarian 3.87%
inactive: SR leukemia 41.3% | RPMI-8226 leukemia 63.5% | OVCAR-8 ovarian 27.4% | OVCAR-5 ovarian 63.3% | OVCAR-4 ovarian 12.5% | HS 578T breast 36.1% | NCI/ADR-RES ovarian 68.2%

O=C(CSc1nnc(-c2cccs2)n1-c1ccccc1)Nc1ccccc1F
inactive: SR leukemia 25.3% | RPMI-8226 leukemia 88.7% | OVCAR-8 ovarian 95.1% | OVCAR-4 ovarian 95.1% | SK-OV-3 ovarian 96.4% | IGROV1 ovarian 84.9% | OVCAR-3 ovarian 86.9% | HS 578T breast 91.6% | NCI/ADR-RES ovarian 49.2%

CC1=C(C)C(=O)C(Nc2ccc(C)c(C)c2)=C(Br)C1=O
inactive: SR leukemia 43.6% | RPMI-8226 leukemia 29.8% | OVCAR-8 ovarian 100% | OVCAR-4 ovarian 55.1% | SK-OV-3 ovarian 100% | IGROV1 ovarian 90.9% | OVCAR-3 ovarian 109% | HS 578T breast 97.4% | NCI/ADR-RES ovarian 82.7%

N#Cc1cnc2ccc(-c3cnc4n[nH]nc4c3)cc2c1N1CCc2cc(F)c(Cl)cc21
active: SR leukemia 3.77% | OVCAR-4 ovarian -16.9% | IGROV1 ovarian -8.77% | HS 578T breast -10.7%
inactive: RPMI-8226 leukemia 15.8% | OVCAR-8 ovarian 16.7% | OVCAR-3 ovarian 26.2% | NCI/ADR-RES ovarian 45%

Cc1ccc(NC(=O)/C=C/c2ccc(OCCCOc3ccc4c(C)cc(=O)oc4c3)cc2)cc1
inactive: SR leukemia 70.2% | RPMI-8226 leukemia 90.1% | OVCAR-8 ovarian 52.3% | OVCAR-4 ovarian 19.9% | SK-OV-3 ovarian 79.8% | IGROV1 ovarian 73.3% | HS 578T breast 40% | NCI/ADR-RES ovarian 52.5%

N#Cc1c(-c2cccs2)c(C#N)c(=O)n(Cc2nc3ccccc3[nH]2)c1N
inactive: SR leukemia 92.5% | RPMI-8226 leukemia 95.9% | OVCAR-8 ovarian 95.1% | OVCAR-4 ovarian 99.6% | SK-OV-3 ovarian 95.4% | IGROV1 ovarian 61.7% | HS 578T breast 102% | NCI/ADR-RES ovarian 99.5%

COc1ccc2c(c1)c(/C=N/Nc1ccnc3cc(Cl)ccc13)cn2C
active: SR leukemia -22.6% | OVCAR-8 ovarian -66.8% | OVCAR-4 ovarian -76.7% | SK-OV-3 ovarian -89.2% | IGROV1 ovarian -82% | HS 578T breast -53.1% | NCI/ADR-RES ovarian -71.1%
